This passage reports growth inhibition results from PubChem BioAssay (NCI).

This is part of a sample that, as a whole, favours compounds with a hit. Of some 79,000 tested, about 15% had one in any assay. Unmarked numbers belong to inactive results. The source made the active and inactive calls. No stated cut-off is given here; in the data, active means growth inhibition above about 70%; inactive means the rest.

The nature of the first experiment: NCI Yeast Anticancer Drug Screen. Data for the CLN2oe strain (AID 163).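 Further: 0% = growth of vehicle-only control cultures.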 Particulars: S. cerevisiae CLN2oe strain, at 100.0 µM, stronger effect = higher value. An outline of the steps: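 Growth of a genetically modified yeast strain is measured after compound exposure and compared with cultures given vehicle alone.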
As to `CC[C@@]1(O)C(=O)OCc2c1cc1n(c2=O)Cc2cc3c(N)cccc3nc2-1`, the growth inhibition is 13%.

On to `CN(C)c1ccc(Sc2ccc3nc(N)nc(N)c3c2)cc1`, for which the growth inhibition is 18%.

Take `CC(=O)OCCOCNC(=S)N/N=C(\C)c1cnccn1`: the growth inhibition was 82% (active).

Regarding `COc1ccc(C2c3cc4c(cc3OC(C)(O)C2C)OCO4)c(OC)c1` (stereo not given), the growth inhibition is 82% (active).

In the case of `COc1ccc(Br)c(C(=O)Sc2nnnn2-c2cccc(Cl)c2)c1`, the growth inhibition is 94% (active).

In the case of `COc1ccc(-c2cn(-c3ccc(I)cc3)c3ncnc(N)c23)cc1`, the growth inhibition is 4%.

On to `COc1cc(/C=C2\CCc3ccccc3C2=O)cc(OC)c1OC`, for which the growth inhibition was 74% (active).

In the case of `CC(C)/C(Cl)=N\OC(=O)Nc1cccc(Cl)c1`, the growth inhibition is 10%.

Consider `CC1(C)[C@@H]2CC[C@]1(C)[C@H](OC(=O)CSC#N)C2`, for which the growth inhibition was 95% (active).

For the compound `COc1ccc(/C(C)=N/OC(=O)c2c(-c3ccccc3Cl)noc2C)cc1CN1CCOCC1`, the growth inhibition was 60%.

Turning to `C=CC(C)(O)CCC1C(=C)C(O)CC2C(C)(C)CCCC12C` (stereo not given), the growth inhibition is 28%.

On to `S=C(Nc1ccc(Cl)c(Cl)c1)SCc1ccc2c(c1)OCO2`, for which the growth inhibition was 93% (active).

As for `COc1cc(C2C3=C(COC3=O)Oc3cc4c(cc32)OCO4)ccc1O` (stereo not given), the growth inhibition is 24%.

Take `S=C(Nc1ccc(Cl)cc1)SC1CCCCC1`: the growth inhibition is 99% (active).

In the case of `c1ccc(-c2nc3cccnc3s2)cc1`, the growth inhibition was 3%.

Consider `O=[N+]([O-])c1cc(CCl)ccc1CCl`, for which the growth inhibition was 97% (active).

Turning to `COc1ccc(/C=C2\SC(=S)N(/C=C/c3nc4ccccc4[nH]c3=O)C2=O)cc1OC`, the growth inhibition is 88% (active).

With `C#CCCCc1ccccc1`, the growth inhibition is 73% (active).

Turning to `CC(=O)Cc1ccc[cH-]1.[Fe+2].c1cc[cH-]c1`, the growth inhibition is 23%.

Turning to `FC(F)(F)c1cc(NC(=S)N2c3ccccc3-n3cccc3C2c2cccnc2)cc(C(F)(F)F)c1` (stereo not given), the growth inhibition is -5%.

For `CC(C)(CN1CCCCC1)C(=O)CC(SCCS(=O)(=O)O)c1ccc(Br)cc1` (stereo not given), the growth inhibition is 33%.

For the compound `C[Si](C)(C)CNC(=O)OCc1ccccc1`, the growth inhibition is 5%.

For the compound `Oc1cccc2c(Cl)ccnc12`, the growth inhibition was 97% (active).

For the compound `O=C1C=CC(=C(c2ccccc2)c2ccccc2)c2ccccc21`, the growth inhibition was -9%.

For `S=C(S)NN1CCOCC1`, the growth inhibition was 42%.

Another experiment can be described thus: NCI Yeast Anticancer Drug Screen. Data for the cln2 rad14 strain (AID 165).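 Further: 0% = growth equal to vehicle treated cultures.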 Particulars: S. cerevisiae cln2 rad14 strain, at 5.0 µM (retest, dose inferred, filed as 0.5), stronger effect = higher value. In outline: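 Compounds are applied to the cln2 rad14 yeast strain, and growth is then compared with that of vehicle-treated cultures to give inhibition.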
In the case of `C/C(=N\NC(=S)SCc1ccccc1)c1ccccn1`, the growth inhibition was 3%.

As for `CN(C)c1ccc(Sc2ccc3nc(N)nc(N)c3c2)cc1`, the growth inhibition was 24%.

Regarding `COc1ccc(C2c3cc4c(cc3OC(C)(O)C2C)OCO4)c(OC)c1` (stereo not given), the growth inhibition is 5%.

As for `COc1cc(C2SCC(=O)N2c2ccc(-c3ccc(-n4c(-c5ccccc5)nc5ccccc5c4=O)cc3)cc2)cc(OC)c1OC` (stereo not given), the growth inhibition was 32%.

With `COc1ccc(Br)c(C(=O)Sc2nnnn2-c2cccc(Cl)c2)c1`, the growth inhibition was 58%.

For `O=C(NNc1ccnc2cc(Cl)ccc12)/C(=C\c1ccccc1Cl)NC(=O)c1ccccc1`, the growth inhibition is 8%.

In the case of `CSC(=S)Nc1cccc(C)n1`, the growth inhibition is 9%.

In the case of `O=C(/C=C\c1ccc(Cl)cc1Cl)c1cccs1`, the growth inhibition is 9%.

Turning to `COc1ccc(-c2cn(-c3ccc(I)cc3)c3ncnc(N)c23)cc1`, the growth inhibition was 4%.

`CN(C)c1ccc(C(C#N)=C(C#N)C#N)cc1`: the growth inhibition is -45%.

Consider `CC1(C)[C@@H]2CC[C@]1(C)[C@H](OC(=O)CSC#N)C2`, for which the growth inhibition was 34%.

As for `NNC(=O)CCc1ccc2ccc3ccccc3c2c1`, the growth inhibition was -28%.

With `COc1ccc(/C(C)=N/OC(=O)c2c(-c3ccccc3Cl)noc2C)cc1CN1CCOCC1`, the growth inhibition is 46%.

Regarding `S=C(Nc1ccc(Cl)cc1)SC1CCCCC1`, the growth inhibition is -6%.

Regarding `Nc1nc(-c2cccnc2)cc(-c2cc(-c3cccnc3)nc(N)n2)n1`, the growth inhibition was 46%.

`COC1=CC(=O)C2C(C1=O)C(c1ccc(Cl)cc1)[C@@H]2C` (stereo not given in full): the growth inhibition was 30%.

Take `c1ccc(-c2nc3cccnc3s2)cc1`: the growth inhibition is -25%.

Turning to `O=[N+]([O-])c1cc(CCl)ccc1CCl`, the growth inhibition was 57%.

Take `COc1ccc(/C=C2\SC(=S)N(/C=C/c3nc4ccccc4[nH]c3=O)C2=O)cc1OC`: the growth inhibition is -30%.

Turning to `CCCN(CCC)CC(O)c1cc(-c2ccc(Cl)cc2)nc2c(C)c(Cl)ccc12` (stereo not given), the growth inhibition is 9%.

Take `O=C(Nc1ccccc1)OCCc1ccc(Cl)c(Cl)c1`: the growth inhibition was -8%.

In the case of `CC(O)C(O)C(O)C(/C=N\Nc1ccccc1)=N/Nc1ccccc1` (stereo not given), the growth inhibition is 1%.

For `Cc1cc(I)ccc1N`, the growth inhibition was 46%.

With `FC(F)(F)c1cc(NC(=S)N2c3ccccc3-n3cccc3C2c2cccnc2)cc(C(F)(F)F)c1` (stereo not given), the growth inhibition is -10%.

For the compound `CC(C)(CN1CCCCC1)C(=O)CC(SCCS(=O)(=O)O)c1ccc(Br)cc1` (stereo not given), the growth inhibition was 13%.

Turning to `C[Si](C)(C)CNC(=O)OCc1ccccc1`, the growth inhibition is 14%.

With `CC(C(=O)N1C(=O)N(C(=O)[C@H](C)C(O)c2ccccc2)[C@H](c2ccccc2)[C@H]1c1ccccc1)[C@@H](O)c1ccccc1` (stereo not given in full), the growth inhibition was 71% (active).

Regarding `Oc1cccc2c(Cl)ccnc12`, the growth inhibition was 43%.

Consider `O=C1C=CC(=C(c2ccccc2)c2ccccc2)c2ccccc21`, for which the growth inhibition is 25%.

As to `S=C(S)NN1CCOCC1`, the growth inhibition is 83% (active).
